The results in this text go back to ChEMBL document CHEMBL1961873, “Compounds: GSK PKIS; Assays: Nanosyn kinase panel” (2012).

The target of test [1] is Sphingosine kinase 1 (Homo sapiens) (UniProt Q9NYA1). The settings on record: at 1 µM.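 Also: mean SPHK1 inhibition value reported from the GSK PKIS kinase panel screen.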
Test [2] addresses T1, Sphingosine kinase 2 (Homo sapiens) (UniProt Q9NRA0).
T1 sequence (whole entry): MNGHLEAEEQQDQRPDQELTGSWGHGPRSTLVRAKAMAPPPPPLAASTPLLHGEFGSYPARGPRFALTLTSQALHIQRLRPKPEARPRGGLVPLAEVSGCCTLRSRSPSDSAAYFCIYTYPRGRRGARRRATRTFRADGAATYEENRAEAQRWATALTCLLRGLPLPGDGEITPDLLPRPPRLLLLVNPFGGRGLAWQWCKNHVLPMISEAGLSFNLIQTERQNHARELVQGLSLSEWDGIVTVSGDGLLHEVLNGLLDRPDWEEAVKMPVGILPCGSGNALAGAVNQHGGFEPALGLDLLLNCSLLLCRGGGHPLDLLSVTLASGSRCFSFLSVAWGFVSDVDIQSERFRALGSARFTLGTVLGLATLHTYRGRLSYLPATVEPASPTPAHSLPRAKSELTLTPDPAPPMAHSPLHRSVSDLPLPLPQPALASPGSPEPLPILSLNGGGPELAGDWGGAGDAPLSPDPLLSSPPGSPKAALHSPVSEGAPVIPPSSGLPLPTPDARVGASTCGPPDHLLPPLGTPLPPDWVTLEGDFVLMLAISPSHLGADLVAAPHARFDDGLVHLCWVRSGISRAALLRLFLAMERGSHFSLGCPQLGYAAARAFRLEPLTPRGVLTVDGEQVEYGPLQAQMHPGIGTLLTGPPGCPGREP
The settings on record: at 0.1 µM.

For test [3], the target named is T1, Sphingosine kinase 2 (Homo sapiens). To be noted: at 1 µM.
Test [4] concerns the target Casein kinase II subunit alpha (Homo sapiens) (UniProt P68400). The settings on record: at 0.1 µM.
Test [5] has the same target. The settings on record: at 1 µM.
The target in test [6] is T2, Inhibitor of nuclear factor kappa-B kinase subunit alpha (Homo sapiens) (UniProt O15111).
T2 sequence (whole entry): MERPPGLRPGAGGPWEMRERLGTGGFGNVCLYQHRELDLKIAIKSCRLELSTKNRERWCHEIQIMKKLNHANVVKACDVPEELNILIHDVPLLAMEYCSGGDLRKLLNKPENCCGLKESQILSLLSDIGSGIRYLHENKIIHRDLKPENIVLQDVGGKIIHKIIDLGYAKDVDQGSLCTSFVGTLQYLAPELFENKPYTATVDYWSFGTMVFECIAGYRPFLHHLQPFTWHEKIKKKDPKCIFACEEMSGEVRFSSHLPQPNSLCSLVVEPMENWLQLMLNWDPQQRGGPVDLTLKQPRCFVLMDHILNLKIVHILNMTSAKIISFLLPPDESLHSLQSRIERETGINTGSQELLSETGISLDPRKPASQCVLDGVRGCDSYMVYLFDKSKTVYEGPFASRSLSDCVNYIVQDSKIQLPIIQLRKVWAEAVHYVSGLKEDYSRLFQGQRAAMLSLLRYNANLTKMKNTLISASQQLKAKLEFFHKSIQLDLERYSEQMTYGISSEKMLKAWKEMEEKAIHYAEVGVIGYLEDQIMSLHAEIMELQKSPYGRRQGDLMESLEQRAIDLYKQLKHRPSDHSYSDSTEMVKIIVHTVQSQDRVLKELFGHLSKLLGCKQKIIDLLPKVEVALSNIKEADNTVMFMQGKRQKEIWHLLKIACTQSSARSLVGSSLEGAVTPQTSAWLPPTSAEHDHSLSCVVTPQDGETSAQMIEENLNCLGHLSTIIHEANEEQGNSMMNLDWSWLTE
To be noted: at 0.1 µM.

The target in test [7] is T2, Inhibitor of nuclear factor kappa-B kinase subunit alpha (Homo sapiens). To be noted: at 1 µM.
In test [8] the target is T3, Inhibitor of nuclear factor kappa-B kinase subunit beta (Homo sapiens) (UniProt O14920).
T3 sequence (whole entry): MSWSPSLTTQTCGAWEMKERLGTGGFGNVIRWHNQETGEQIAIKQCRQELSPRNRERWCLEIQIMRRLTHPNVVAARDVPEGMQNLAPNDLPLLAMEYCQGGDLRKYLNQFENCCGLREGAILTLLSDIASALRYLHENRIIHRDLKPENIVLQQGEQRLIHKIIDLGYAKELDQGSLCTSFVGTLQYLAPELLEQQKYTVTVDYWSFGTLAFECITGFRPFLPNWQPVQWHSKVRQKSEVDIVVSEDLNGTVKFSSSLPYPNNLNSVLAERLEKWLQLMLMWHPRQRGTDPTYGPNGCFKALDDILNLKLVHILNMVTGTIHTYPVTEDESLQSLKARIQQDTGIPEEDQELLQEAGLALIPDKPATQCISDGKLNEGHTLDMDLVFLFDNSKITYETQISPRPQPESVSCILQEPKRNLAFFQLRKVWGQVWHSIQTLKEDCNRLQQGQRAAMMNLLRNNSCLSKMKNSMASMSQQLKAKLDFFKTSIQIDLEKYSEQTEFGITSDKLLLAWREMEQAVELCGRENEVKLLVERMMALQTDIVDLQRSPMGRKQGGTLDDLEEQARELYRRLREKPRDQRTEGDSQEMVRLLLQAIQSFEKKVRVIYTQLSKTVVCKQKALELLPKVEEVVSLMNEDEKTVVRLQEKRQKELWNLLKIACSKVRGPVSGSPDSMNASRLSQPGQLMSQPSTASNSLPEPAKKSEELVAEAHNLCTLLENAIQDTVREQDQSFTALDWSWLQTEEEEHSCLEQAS
The settings on record: at 0.1 µM.

In test [9] the target is T3, Inhibitor of nuclear factor kappa-B kinase subunit beta (Homo sapiens). The settings on record: at 1 µM.
Test [10] has as its target T4, Inhibitor of nuclear factor kappa-B kinase subunit epsilon (Homo sapiens) (UniProt Q14164).
T4 sequence (whole entry): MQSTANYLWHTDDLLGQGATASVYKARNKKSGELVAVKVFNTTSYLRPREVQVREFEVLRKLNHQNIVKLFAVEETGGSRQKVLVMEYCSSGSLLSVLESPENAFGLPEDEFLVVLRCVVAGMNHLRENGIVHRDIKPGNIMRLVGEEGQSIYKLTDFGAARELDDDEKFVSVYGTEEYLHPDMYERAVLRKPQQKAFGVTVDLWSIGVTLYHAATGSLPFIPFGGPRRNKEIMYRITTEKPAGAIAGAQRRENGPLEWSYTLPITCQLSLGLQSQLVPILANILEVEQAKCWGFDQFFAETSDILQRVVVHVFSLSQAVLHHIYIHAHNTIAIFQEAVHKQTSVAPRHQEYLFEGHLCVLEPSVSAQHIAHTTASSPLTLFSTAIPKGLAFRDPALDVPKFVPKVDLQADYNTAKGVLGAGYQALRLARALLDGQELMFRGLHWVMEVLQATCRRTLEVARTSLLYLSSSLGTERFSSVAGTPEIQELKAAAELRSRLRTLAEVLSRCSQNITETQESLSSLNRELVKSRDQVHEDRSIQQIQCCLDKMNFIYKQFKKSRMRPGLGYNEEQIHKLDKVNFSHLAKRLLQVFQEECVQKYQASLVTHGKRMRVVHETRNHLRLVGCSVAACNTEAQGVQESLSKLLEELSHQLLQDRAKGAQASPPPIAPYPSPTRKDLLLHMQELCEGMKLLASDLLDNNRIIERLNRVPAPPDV
To be noted: at 0.1 µM.

The target in test [11] is T4, Inhibitor of nuclear factor kappa-B kinase subunit epsilon (Homo sapiens). The settings on record: at 1 µM.
Test [12] has as its target T5, Serine/threonine-protein kinase Nek1 (Homo sapiens) (UniProt Q96PY6).
T5 sequence (whole entry): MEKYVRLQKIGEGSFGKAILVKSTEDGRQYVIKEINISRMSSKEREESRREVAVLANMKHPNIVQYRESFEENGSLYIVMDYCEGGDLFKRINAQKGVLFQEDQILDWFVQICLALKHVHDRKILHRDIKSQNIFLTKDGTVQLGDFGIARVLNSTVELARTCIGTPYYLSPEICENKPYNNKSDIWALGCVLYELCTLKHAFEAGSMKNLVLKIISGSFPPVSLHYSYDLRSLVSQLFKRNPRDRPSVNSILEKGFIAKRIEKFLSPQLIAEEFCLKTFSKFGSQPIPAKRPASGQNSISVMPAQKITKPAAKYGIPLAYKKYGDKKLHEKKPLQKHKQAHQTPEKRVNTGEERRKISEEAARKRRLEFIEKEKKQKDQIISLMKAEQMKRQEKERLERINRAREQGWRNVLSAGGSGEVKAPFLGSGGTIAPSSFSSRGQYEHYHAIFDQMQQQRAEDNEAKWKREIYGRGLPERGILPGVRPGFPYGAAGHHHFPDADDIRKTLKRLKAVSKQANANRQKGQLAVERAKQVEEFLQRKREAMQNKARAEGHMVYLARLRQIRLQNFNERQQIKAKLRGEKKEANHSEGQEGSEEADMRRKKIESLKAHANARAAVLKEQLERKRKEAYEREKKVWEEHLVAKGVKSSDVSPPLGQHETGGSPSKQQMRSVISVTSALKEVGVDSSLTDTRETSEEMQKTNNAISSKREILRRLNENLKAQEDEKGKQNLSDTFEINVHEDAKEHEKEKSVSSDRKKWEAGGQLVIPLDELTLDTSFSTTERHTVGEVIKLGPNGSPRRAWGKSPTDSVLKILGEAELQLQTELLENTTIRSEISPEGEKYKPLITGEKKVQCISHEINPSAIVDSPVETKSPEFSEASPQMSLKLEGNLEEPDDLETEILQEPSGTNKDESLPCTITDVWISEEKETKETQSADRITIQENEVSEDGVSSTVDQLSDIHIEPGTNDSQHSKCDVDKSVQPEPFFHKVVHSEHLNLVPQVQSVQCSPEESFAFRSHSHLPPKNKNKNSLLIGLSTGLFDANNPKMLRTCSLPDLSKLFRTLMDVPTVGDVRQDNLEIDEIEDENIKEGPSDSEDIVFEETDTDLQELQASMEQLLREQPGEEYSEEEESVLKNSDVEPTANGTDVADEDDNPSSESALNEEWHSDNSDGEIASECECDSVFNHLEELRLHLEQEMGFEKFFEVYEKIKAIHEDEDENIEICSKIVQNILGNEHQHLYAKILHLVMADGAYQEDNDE
The settings on record: at 0.1 µM.

The target of test [13] is T5, Serine/threonine-protein kinase Nek1 (Homo sapiens). To be noted: at 1 µM.
Test [14] deals with T6, Serine/threonine-protein kinase Nek2 (Homo sapiens) (UniProt P51955).
T6 sequence (whole entry): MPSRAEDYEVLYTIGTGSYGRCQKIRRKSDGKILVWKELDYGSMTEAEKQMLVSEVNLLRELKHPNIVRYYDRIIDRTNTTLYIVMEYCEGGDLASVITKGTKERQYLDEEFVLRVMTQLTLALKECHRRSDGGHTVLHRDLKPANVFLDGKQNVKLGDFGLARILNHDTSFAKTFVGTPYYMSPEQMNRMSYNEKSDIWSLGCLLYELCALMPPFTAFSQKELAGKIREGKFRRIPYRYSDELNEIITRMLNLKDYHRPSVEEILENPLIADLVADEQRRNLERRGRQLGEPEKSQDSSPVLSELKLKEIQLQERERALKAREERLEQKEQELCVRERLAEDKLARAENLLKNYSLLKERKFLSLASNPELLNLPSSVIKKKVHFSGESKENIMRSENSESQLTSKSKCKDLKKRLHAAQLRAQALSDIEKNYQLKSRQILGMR
The settings on record: at 0.1 µM.

For test [15], the target named is T6, Serine/threonine-protein kinase Nek2 (Homo sapiens). The settings on record: at 1 µM.
In test [16] the target is Serine/threonine-protein kinase Nek6 (Homo sapiens) (UniProt Q9HC98). The settings on record: at 0.1 µM.
Chain of Serine/threonine-protein kinase Nek6 (Homo sapiens) (Q9HC98 whole entry): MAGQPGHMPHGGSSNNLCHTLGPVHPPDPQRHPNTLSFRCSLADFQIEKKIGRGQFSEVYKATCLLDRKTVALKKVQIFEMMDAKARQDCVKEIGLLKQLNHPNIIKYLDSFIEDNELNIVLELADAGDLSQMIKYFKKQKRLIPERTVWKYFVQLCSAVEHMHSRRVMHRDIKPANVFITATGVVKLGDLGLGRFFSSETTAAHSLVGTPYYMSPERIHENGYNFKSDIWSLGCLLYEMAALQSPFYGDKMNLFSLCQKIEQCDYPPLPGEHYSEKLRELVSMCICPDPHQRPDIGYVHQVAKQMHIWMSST
Test [17] shares this target. To be noted: at 1 µM.
The target of test [18] is Serine/threonine-protein kinase Nek7 (Homo sapiens) (UniProt Q8TDX7). To be noted: at 0.1 µM.
Chain of Serine/threonine-protein kinase Nek7 (Homo sapiens) (Q8TDX7 whole entry, looked up): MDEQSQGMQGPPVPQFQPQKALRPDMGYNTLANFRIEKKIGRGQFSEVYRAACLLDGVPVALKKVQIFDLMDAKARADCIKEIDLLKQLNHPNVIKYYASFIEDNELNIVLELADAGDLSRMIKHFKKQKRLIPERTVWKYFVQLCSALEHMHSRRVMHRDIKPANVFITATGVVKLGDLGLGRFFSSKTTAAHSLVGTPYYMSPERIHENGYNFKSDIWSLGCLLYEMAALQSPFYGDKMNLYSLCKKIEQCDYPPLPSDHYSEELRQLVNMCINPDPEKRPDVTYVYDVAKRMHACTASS
Test [19] shares this target. The settings on record: at 1 µM.
For test [20], the target named is T7, Serine/threonine-protein kinase Nek9 (Homo sapiens) (UniProt Q8TD19).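 Also: reported value is the mean percent inhibition of NEK9.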
T7 sequence (whole entry): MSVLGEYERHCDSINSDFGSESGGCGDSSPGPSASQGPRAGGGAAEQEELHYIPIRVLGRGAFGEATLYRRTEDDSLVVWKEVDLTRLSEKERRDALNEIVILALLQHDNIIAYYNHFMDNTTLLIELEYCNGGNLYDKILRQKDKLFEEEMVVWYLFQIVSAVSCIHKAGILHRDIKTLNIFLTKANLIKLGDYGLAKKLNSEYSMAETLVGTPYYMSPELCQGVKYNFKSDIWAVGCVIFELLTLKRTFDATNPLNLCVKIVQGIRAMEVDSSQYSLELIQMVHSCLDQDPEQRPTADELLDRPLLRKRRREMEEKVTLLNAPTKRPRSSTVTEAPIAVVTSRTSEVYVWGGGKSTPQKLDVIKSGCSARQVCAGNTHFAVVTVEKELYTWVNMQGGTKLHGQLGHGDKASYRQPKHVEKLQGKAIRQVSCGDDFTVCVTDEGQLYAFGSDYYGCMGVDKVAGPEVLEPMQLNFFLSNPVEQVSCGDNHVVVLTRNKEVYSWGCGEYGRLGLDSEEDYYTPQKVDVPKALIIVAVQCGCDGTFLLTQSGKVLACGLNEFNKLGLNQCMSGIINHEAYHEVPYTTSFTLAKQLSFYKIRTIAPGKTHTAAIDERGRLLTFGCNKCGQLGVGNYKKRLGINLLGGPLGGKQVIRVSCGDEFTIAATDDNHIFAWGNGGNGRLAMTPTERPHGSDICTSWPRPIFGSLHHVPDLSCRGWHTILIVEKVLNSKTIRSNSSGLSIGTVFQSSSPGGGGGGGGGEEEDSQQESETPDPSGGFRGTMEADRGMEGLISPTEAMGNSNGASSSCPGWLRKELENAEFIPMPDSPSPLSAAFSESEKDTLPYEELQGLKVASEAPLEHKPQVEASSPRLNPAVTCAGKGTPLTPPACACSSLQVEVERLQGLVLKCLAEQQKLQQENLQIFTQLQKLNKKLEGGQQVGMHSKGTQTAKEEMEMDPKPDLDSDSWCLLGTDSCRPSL
To be noted: at 0.1 µM.

SMILES strings stand for the structures.

For orientation: inhibition means the drop in the measured response relative to a control, in per cent.

Chain of Casein kinase II subunit alpha (Homo sapiens) (P68400 whole entry, looked up): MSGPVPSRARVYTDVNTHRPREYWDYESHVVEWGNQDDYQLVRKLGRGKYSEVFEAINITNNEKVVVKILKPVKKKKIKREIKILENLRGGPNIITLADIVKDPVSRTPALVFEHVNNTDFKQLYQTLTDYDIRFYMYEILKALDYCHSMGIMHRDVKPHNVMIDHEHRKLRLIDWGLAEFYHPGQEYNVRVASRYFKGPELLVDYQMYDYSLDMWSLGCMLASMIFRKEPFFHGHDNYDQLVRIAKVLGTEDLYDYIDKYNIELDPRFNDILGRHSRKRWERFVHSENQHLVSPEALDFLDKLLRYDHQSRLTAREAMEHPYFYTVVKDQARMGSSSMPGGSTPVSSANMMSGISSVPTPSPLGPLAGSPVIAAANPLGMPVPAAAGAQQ
Chain of Sphingosine kinase 1 (Homo sapiens) (Q9NYA1 whole entry): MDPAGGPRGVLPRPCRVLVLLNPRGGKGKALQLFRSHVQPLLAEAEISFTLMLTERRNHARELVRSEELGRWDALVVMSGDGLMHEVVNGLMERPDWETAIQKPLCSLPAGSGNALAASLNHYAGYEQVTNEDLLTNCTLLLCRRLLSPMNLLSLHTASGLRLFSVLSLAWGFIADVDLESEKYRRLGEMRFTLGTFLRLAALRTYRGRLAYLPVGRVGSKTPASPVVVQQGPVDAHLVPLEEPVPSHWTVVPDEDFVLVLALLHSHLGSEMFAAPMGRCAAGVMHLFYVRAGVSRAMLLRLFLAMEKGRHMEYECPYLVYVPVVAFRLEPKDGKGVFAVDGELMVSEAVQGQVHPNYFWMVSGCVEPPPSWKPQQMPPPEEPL

As for `COc1cc2ncn(-c3cc(OCc4cccs4)c(C(N)=O)s3)c2cc1OC`, the inhibition is -0.69% in test [1]; 0.11% in test [2]; -0.11% in test [3]; 5.63% in test [4]; 20.8% in [5]; 3.56% in test [6]. In addition, the inhibition in [7] turned out to be 4.87%; in test [8], 3.09%; in [9] it was 6.07%; in test [10], 7.67%; in test [11], 7.71%; in test [12], 3.32%. Further, the inhibition in test [13] stood at 7.88%; in test [14], 4.6%; in test [15], 15.3%; in test [16] it was 3.67%; in test [17] it was 6.02%; in [18], 1.64%. Further, the figures for the inhibition in [19] and in test [20] were 2.38% and 5.68%, respectively.
